This is an account of results in the supplement of paper PMC5407854, “Inhibitor of ppGalNAc-T3-mediated O-glycosylation blocks cancer cell invasiveness and lowers FGF23 levels” (eLife, 2017).

Over roughly 1,700 compounds, “T3 sensor activation Q score (MG/GFP ratio z-score vs DMSO controls)” has its median near 0.25; the highest 2% begin near 1.9. For the sample, the highest values were picked, then their nearest neighbours and some compounds at random.

For this test, the system named is ppGalNAc-T3 sensor. Nature of the test: T3 sensor activation Q score (MG/GFP ratio z-score vs DMSO controls) (SD units); higher = more sensor activation (inhibition of ppGalNAc-T3 glycosylation). To be noted: HEK293 sensor cells; 10 µM; 6 h. On the procedure:
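Cells were treated with compound at 10 uM for 6 h, then MG/GFP ratio was read by flow cytometry (10,000 cells per well, duplicate wells). Q = (R - R_neg)/SD_neg relative to DMSO vehicle controls; the signal rises when the glycosyltransferase is inhibited.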
Take `OC(COc1ccc(Cl)cc1)CN1CCN(c2cccc(Cl)c2)CC1` (stereo not drawn): the “T3 sensor activation Q score” value is -0.65. As to `CCCN(CCC)CC(=O)N1CC(=O)Nc2ccccc21`, the “T3 sensor activation Q score” value was 0.55. Then `CN=C1C=C/C(=N/N=c2/ccn(O)cc2C)C=C1C`, with 0.15; and `Cc1nnc2nc(-c3ccccc3)nc(-c3ccccc3)n12`, with -1.75; and `CCCc1nc2c([nH]1)c(=O)n(C)c(=O)n2C`, with -0.95. Then `CCOC(=O)N1CCN(Cc2c(O)ccc3ccccc23)CC1`, with -0.95; and `c1cc(CN2CCCNCCNCCCNCC2)ccc1CN1CCCNCCNCCCNCC1`, with -0.5.

As for `Cc1ccc2c(c1)c1ccc3c(c1n2C)C(=O)C=CC3=O`, the “T3 sensor activation Q score” value is -1.5. Turning to `Clc1cc2c(nn1)Nc1ccccc1S2`, the “T3 sensor activation Q score” value is 0.2. Then `C[C@@H]1C[C@H]2OC(=O)[C@@]3(C)CCC[C@@](C)([C@@H]23)[C@@]1(O)CCc1ccoc1`, with 0.2. As for `COc1ccc(NC(=O)CC(C)=O)c(OC)c1`, the “T3 sensor activation Q score” value was -0.1. As for `CN1C(=C=Cc2cc(I)c(O)c(I)c2)C(C)(C)c2ccccc21`, the “T3 sensor activation Q score” value was found to be 1.9.

In the case of `CSc1cccc(NC(=O)Nc2ccccc2C(N)=O)c1`, the “T3 sensor activation Q score” value was 0.9.

Take `CCCCOc1ccc(N=Nc2ccc(N)nc2N)cn1`: the “T3 sensor activation Q score” value was 1.7. In the case of `COc1ccc([N+](=O)[O-])cc1NS(=O)(=O)c1ccc(C)cc1`, the “T3 sensor activation Q score” value was -0.7. Then `O=c1[nH]cnc2c1ncn2Cc1ccc([N+](=O)[O-])cc1`, with 0.15; and `C#Cc1cccc(NC(=O)c2ccc(Cl)cc2Cl)c1`, with -0.65; and `CCOC(=O)Nc1c(Cl)n(C)c(=O)n(C)c1=O`, with 1.75. In the case of `Cc1cc(C)n2c(C)nnc2c1`, the “T3 sensor activation Q score” value worked out at 1.85. With `O=C(O)C(=O)Nc1ncn[nH]1` the figure was -1.75.

With `O=C1/C(=C\c2ccc([N+](=O)[O-])cc2)CCc2ccccc21`, the “T3 sensor activation Q score” value amounted to 0.4. As for `N#CC1=C2CCCCC2(O)NC1=O` (stereo not drawn), the “T3 sensor activation Q score” value was -0.45. Then `Nc1ccc(S(=O)(=O)NCC2CCCCO2)cc1` (stereo not drawn), with 1.6.

As for `CCc1noc2cc(-c3ccccc3)n(C)c(=O)c12`, the “T3 sensor activation Q score” value is 0.35. With `S=c1[nH]cc2cnccn12` the figure was -1.4; with `CC(=O)NCCCOc1ccc([N+](=O)[O-])cc1Cl`, -0.6.

On to `O=C(O)c1cccc2c1C(=O)c1cccc3snc-2c13`, for which the “T3 sensor activation Q score” value stood at -0.15. Turning to `CC(C)(C)n1nc(C2CC2)cc1NC(=O)Nc1ccc(Cl)cc1`, the “T3 sensor activation Q score” value came out at 0.7. Take `CC(C)CCCCCCCCCCCCC(=O)NCC(=O)NC1C(C)OC(Nc2ncnc3nc[nH]c23)C(O)C1O` (stereo not drawn): the “T3 sensor activation Q score” value was -1.5.

As to `COC(=O)c1c[n+]([O-])ccc1OC`, the “T3 sensor activation Q score” value was found to be -0.5. For the molecule `CC1CC=C(O)C12OCC(C)(C)CO2` (stereo not drawn), the “T3 sensor activation Q score” value was -0.05. For `CCOC(=O)c1cc[nH]c1CC(=O)NC`, the “T3 sensor activation Q score” value is 0.6. With `COC(=O)CC1(C(=O)OC)Nc2cc(Cl)c(Cl)cc2S(=O)(=O)N1O` (stereo not drawn) the figure was 0.7. Turning to `Cc1nc2ccccc2nc1NS(=O)(=O)c1ccc(N)cc1`, the “T3 sensor activation Q score” value is -0.1. Then `O=C(Nc1cccc([N+](=O)[O-])c1)c1cccc(C(=O)Nc2cccc([N+](=O)[O-])c2)c1`, with -0.25. With `Nc1nc(N)c2cc(Sc3ccc4ccccc4c3)ccc2n1` the figure was 1.15; with `CN(C)c1nc(=NCc2ccco2)ss1`, -1.15. Then `O=C(O)CSc1nc2ccccc2s1`, with -0.1; and `O=c1cc(-c2ccc(Cl)cc2)[nH]c2ccccc12`, with 0; and `NC(N)=NCCCS(=O)(=O)Nc1ccc(Nc2c3ccccc3nc3cc([N+](=O)[O-])ccc23)cc1`, with -0.75. `C#CCOCC1CN(c2ccccc2)C(=O)O1` (stereo not drawn): the “T3 sensor activation Q score” value was determined as 1.9.

In the case of `O=C(COc1ccc([N+](=O)[O-])cc1Cl)N1CCOCC1`, the “T3 sensor activation Q score” value was found to be 1.85. As for `Cn1c(=O)c2c(nc(Oc3ccccc3)n2C)n(C)c1=O`, the “T3 sensor activation Q score” value was 0.7. In the case of `Cc1c(NC(=O)Nc2c(Cl)cccc2Cl)c(=O)n(-c2ccccc2)n1C`, the “T3 sensor activation Q score” value came to 0.1. With `O=C(C(Cl)Cl)N1CC2CCC(CC2)C1` the figure was 1.4. With `C=CCNC(=S)Nc1c(N)n(C)c(=O)n(C)c1=O` the figure was 0.75; with `Cc1cc2nc(CS)[nH]c2cc1C`, -1.1.

As for `COc1cc2c(Nc3ccc(Br)cc3F)ncnc2cc1OCC1CCN(C)CC1`, the “T3 sensor activation Q score” value was 2.1. Then `COC1=C[C@@H](C)[C@@H]2C[C@H]3OC(O)C[C@H]4C(C)=C(OC)C(=O)[C@H]([C@@]2(C)C1=O)[C@@]34C` (stereo partly drawn), with 0.4; and `CC(=O)NS(=O)(=O)c1ccc2sc(C)nc2c1`, with 0.15; and `Nc1c(Cl)cc(S(N)(=O)=O)cc1S(N)(=O)=O`, with 1.1.

Turning to `CCOC(=O)c1cc(OCC)c2c(ccc3ccccc32)n1`, the “T3 sensor activation Q score” value is 1.85. With `CCN(CC)Cc1cc2[nH]c3c4ccc(Cl)cc4ncc3c2cc1OC` the figure was 1.9; with `COC(=O)C1(F)C(=O)NC(=O)NC1OC` (stereo not drawn), 0.6; with `CCOc1ccc(/C=C2\CCc3ccccc3C2=O)cc1`, 1.85. As for `COC(=O)CC1OCC=C2CN3CCC45C6=CC(=O)C(=O)C([N+](=O)[O-])=C6NC4C1C2CC35` (stereo not drawn), the “T3 sensor activation Q score” value is -0.2. Then `O=C(O)C1OCC2(CO1)COC(C(=O)O)OC2` (stereo not drawn), with 0.6.

Consider `Nc1nc(Nc2ccccc2)n[nH]1`, for which the “T3 sensor activation Q score” value amounted to -0.55. Take `CCCNC(=O)c1ccc(S(N)(=O)=O)cc1`: the “T3 sensor activation Q score” value was 0.65. With `NCCN1CCNCC1` the figure was 1.85; with `CCOC(=O)Nc1csnn1`, -0.7; with `NC1=C(O)C(=O)C(c2ccccc2)O1` (stereo not drawn), 0.05.

For `C=CCNC(=S)NCC=C`, the “T3 sensor activation Q score” value was 0.35.
